Laboratory results published in ChEMBL document CHEMBL3433997, “St. Jude Leishmania screening dataset” (2016).

Key:
Format in all cases: functional
[1] = target: Solute carrier family 2, facilitated glucose transporter member 1 (Homo sapiens) (UniProt P11166); assay: ST_JUDE_LEISH: Cytotoxicity at 2uM final concentration against transgenic Leishmania Mexicana promastigotes LmGLUT1 that are glucose transport deficient and complemented with the human glucose transporter GLUT1. Activity is measured by DNA content using SYBR green in vitro
Chain of Solute carrier family 2, facilitated glucose transporter member 1 (Homo sapiens) (P11166 whole entry): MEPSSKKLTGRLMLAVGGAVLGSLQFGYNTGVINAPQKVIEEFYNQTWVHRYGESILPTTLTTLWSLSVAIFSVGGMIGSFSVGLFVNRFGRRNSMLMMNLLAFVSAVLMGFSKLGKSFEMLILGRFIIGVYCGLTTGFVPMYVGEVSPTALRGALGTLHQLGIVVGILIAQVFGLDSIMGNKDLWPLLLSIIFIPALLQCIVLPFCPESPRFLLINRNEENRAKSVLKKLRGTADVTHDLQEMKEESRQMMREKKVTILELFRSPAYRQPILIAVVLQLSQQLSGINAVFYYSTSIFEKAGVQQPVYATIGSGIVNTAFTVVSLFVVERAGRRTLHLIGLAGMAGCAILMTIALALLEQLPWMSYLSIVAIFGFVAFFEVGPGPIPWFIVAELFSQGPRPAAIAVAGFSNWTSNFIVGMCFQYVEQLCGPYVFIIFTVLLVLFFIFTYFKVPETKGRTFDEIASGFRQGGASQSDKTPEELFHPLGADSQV

[2] = target: Hexose transporter 1 (Plasmodium falciparum) (UniProt O97467); assay: ST_JUDE_LEISH: Cytotoxicity at 2uM final concentration against transgenic Leishmania Mexicana promastigotes LmPfHT that are glucose transport deficient and complemented with the Plasmodium falciparum hexose transporter. Activity is measured by DNA content using SYBR green in vitro
[3] = target: Glucose transporter (Leishmania mexicana) (UniProt O61059); assay: ST_JUDE_LEISH: Cytotoxicity at 2uM final concentration against transgenic Leishmania Mexicana promastigotes LmGT2 that are glucose transport deficient and complemented with the L. Mexicana glucose transporter 2. Activity is measured by DNA content using SYBR green in vitro

| SMILES | inhibition [1] [%] | inhibition [2] [%] | inhibition [3] [%] |
| --- | --- | --- | --- |
| O=C(N[C@H]1CCCC[C@H]1C(=O)O)c1ccccc1 | 0.5 | 1.61 | 0.81 |
| CC(C)(C)c1ccc(NC(=O)N[C@@H]2CCN(c3ccnc4ccccc34)C2)cc1 | 0.09 | -0.25 | 0.79 |
| N#Cc1cccc(Nc2nccc(NCC(O)c3ccc(C(F)(F)F)cc3)n2)c1 (centres undefined) | 3.05 | 3.09 | 0.03 |
| CC(Nc1cc(-c2ccccn2)nc(-c2ccccn2)n1)c1ccccc1 (centres undefined) | 23.4 | 12.8 | 17.5 |
| CC(C)(C)c1cc(C(=O)N2CCN(c3ncnc4ccsc34)CC2)n(Cc2ccccc2)n1 | 4.27 | 4.01 | 2.2 |
| Cc1ccc(N2C(=O)C3C(C2=O)C2(c4ccccc4)C(=O)C3(c3ccccc3)C(c3ccccc3)=C2c2ccccc2)c(C)c1 (centres undefined) | 6.28 | 4.9 | 3.25 |
| Cc1cc(=O)c2cc(Oc3cccc(OC(F)(F)F)c3)ccc2[nH]1 | 1.1 | 2.75 | 4.49 |
| CC(C)(C)C1CCc2nc(N)nc(N)c2C1 (centres undefined) | 44.3 | 55.5 | 46.5 |
| O=C(c1cncc(-c2ccccc2)c1)N(Cc1cncn1Cc1ccccc1F)CC1CC1 | 0.88 | 0.96 | -0.58 |
| CC(=O)Nc1cccc(C(=O)Nc2ccc(-c3cccc(-c4nc5cccc(C)c5[nH]4)c3)cc2)c1 | 0.48 | 1.78 | 0.36 |
| c1ccc(CN2CCN(CCNc3c4ccccc4nc4ccccc34)CC2)cc1 | 13.5 | 10.9 | 12.9 |
| Cc1c(CNCCCNc2nc3ccncc3[nH]2)sc(Br)c1Br | 6.56 | -2.83 | 4.11 |
| Cc1ccccc1C1CCN(C2CCC(NC(=O)c3ccc(-c4cccc(C(F)(F)F)c4)o3)CC2)CC1 (centres undefined) | 5.47 | 2.19 | 3.24 |
